Assay outcomes from PubChem.
M18AAP inhibitor: blocks P. falciparum M18 aspartyl aminopeptidase | recombinant PfM18AAP, H-Glu-NHMec fluorogenic cleavage | inhibition, % at 7.35 µM | 290,000 tested, 1.2% active;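 active = inhibition above the campaign mean inhibition over all tested compounds plus 3 SD, cut at about 28% in these data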
PAFAH2 FP inh: PAFAH2 (human) inhibition | inhibition, % at 3.39 µM | Q99487 | recombinant PAFAH2, FP-rhodamine activity probe, fluorescence polarization | 340,000 tested, 0.99% active;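 active = inhibition above the mean over all tested compounds plus 3 SD, cut at about 30% in these data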;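 note: inhibitors block probe labeling of enzyme so polarization drops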
Pemphigus Ab inh: blocks pemphigus antibody binding to human desmoglein-3; P32926; DSG3-coupled beads, scFv-anti-DSG3-GFP binding, flow cytometry; hits give low values; binding (percent of control), % at 10 µM; 310,000 tested, 0.48% active; AID 588358;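 active = binding more than 3 SD below its plate's average and above zero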;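 note: hits lower antibody fragment binding to DSG3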
pPAFAH FP inh: inhibitors of human plasma PAF acetylhydrolase (pPAFAH); recombinant pPAFAH, FP-rhodamine probe fluorescence polarization; inhibition, % at 3.39 µM; 330,000 tested, 1.5% active; Q13093;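 active = inhibition above the mean inhibition across the screen plus 3 SD, cut at about 25% in these data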;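 note: inhibitors block binding of the rhodamine activity-based probe so polarization drops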
Target sequence (Q13093 whole entry, looked up): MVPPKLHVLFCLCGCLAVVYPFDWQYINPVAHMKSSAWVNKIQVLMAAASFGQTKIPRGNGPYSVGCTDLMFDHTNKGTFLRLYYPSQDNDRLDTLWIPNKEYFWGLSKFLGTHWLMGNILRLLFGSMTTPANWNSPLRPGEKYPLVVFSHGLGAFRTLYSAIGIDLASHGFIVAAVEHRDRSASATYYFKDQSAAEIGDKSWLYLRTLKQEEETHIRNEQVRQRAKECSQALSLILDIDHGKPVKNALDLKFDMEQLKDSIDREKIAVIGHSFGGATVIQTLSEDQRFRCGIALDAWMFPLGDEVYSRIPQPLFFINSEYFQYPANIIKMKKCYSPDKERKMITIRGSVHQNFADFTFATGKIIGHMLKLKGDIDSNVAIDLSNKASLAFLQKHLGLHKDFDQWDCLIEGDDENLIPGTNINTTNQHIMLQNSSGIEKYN
PAFAH1B3 inh: blocks human PAF acetylhydrolase 1B catalytic subunit 3; Q15102; recombinant PAFAH1B3, FP-rhodamine probe, fluorescence polarization; inhibition, % at 3.39 µM; 340,000 tested, 0.28% active; AID 492972;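 active = inhibition above the screen-wide average of all tested compounds plus 3 SD, cut at about 25% in these data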
Target sequence (Q15102 whole entry, looked up): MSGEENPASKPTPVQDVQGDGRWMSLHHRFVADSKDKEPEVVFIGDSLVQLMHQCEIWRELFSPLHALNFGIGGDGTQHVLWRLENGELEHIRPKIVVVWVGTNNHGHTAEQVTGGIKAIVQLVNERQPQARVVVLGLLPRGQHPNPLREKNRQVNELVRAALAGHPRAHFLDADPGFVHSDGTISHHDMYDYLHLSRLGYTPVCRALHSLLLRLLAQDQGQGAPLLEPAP
PAFAH1B2 FP inh: blocks human PAF acetylhydrolase 1b catalytic subunit 2; P68402; recombinant PAFAH1B2, FP-rhodamine activity probe, fluorescence polarization; inhibition, % at 3.39 µM; 340,000 tested, 1.2% active;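 active = inhibition above the mean of all tested compounds plus 3 SD, cut at about 24% in these data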
Numbers stand for hits. Sampled rows, rich in hits. Any-hit rate of the full collection: about 3.8%.

CCC(=O)c1ccc(OCC(=O)OCC(=O)c2cc(C)n(C)c2C)cc1 was read as M18AAP inhibitor inactive, PAFAH2 FP inh inactive, pPAFAH FP inh inactive, PAFAH1B3 inh inactive and PAFAH1B2 FP inh inactive.
`COc1ccc(S(=O)(=O)N2CCOCC2)cc1NC(=O)CNC(=O)c1cccs1` gave PAFAH2 FP inh inactive, Pemphigus Ab inh inconclusive, pPAFAH FP inh inactive, PAFAH1B3 inh inactive and PAFAH1B2 FP inh inactive.
Cc1ccc(-c2cc3ccccc3nc2N2CCOCC2)cc1 was read as M18AAP inhibitor inactive and pPAFAH FP inh 26.
`Cn1c(CNC(=O)c2ccc(Cl)cc2)nnc1SCC(=O)Nc1sc2c(c1C#N)CCCC2` gave M18AAP inhibitor inactive, PAFAH2 FP inh inactive, pPAFAH FP inh inactive, PAFAH1B3 inh inactive and PAFAH1B2 FP inh 26.
Screening CC1OC(c2ccccc2)OC2COC(c3ccccc3)OC12 (stereo unspecified) returned PAFAH2 FP inh inactive, Pemphigus Ab inh -6.5, PAFAH1B3 inh inactive and PAFAH1B2 FP inh inactive.
CN(Cc1ccccc1)C(=O)Cn1c(=O)c2cccn2c2cccnc21 was read as M18AAP inhibitor inactive, PAFAH2 FP inh inactive, Pemphigus Ab inh inactive, pPAFAH FP inh inactive, PAFAH1B3 inh inactive and PAFAH1B2 FP inh inactive.
Screening C=CCn1c(N)c(C(=O)NCc2ccco2)sc1=S returned M18AAP inhibitor inactive, PAFAH2 FP inh inactive, Pemphigus Ab inh inactive, pPAFAH FP inh inactive, PAFAH1B3 inh inactive and PAFAH1B2 FP inh inactive.
Screening O=C(Cc1ccccc1)NNC(=S)Nc1ccccc1 returned M18AAP inhibitor inactive, Pemphigus Ab inh inactive and pPAFAH FP inh inactive.
`CC1=NN(C2=NS(=O)(=O)c3ccccc32)C(C)(O)C1` (stereo unspecified) gave M18AAP inhibitor 31, PAFAH2 FP inh inactive, Pemphigus Ab inh inactive, pPAFAH FP inh inactive, PAFAH1B3 inh inactive and PAFAH1B2 FP inh inactive.
`O=C1NN(c2ccc(Cl)c(Cl)c2)C(=O)/C1=C/c1cccc(OC(=O)c2cccs2)c1` gave M18AAP inhibitor inactive and pPAFAH FP inh 57.
`COc1ccccc1NC(=O)c1ccc(-n2ccnc2)c([N+](=O)[O-])c1` gave M18AAP inhibitor inactive, PAFAH2 FP inh inactive, Pemphigus Ab inh 66, pPAFAH FP inh inactive, PAFAH1B3 inh inactive and PAFAH1B2 FP inh inactive.
`O=C(CN(Cc1ccccc1)C(=O)CCC(=O)Nc1ccccn1)NCc1ccc(F)cc1` gave M18AAP inhibitor inactive, PAFAH2 FP inh inactive, Pemphigus Ab inh inactive, pPAFAH FP inh inactive, PAFAH1B3 inh inactive and PAFAH1B2 FP inh inactive.
CC(C)(C)OC(=O)N1CCC(C(=O)Nc2ccc(C(=O)N3CCCCC3)cc2)CC1 was read as PAFAH2 FP inh inactive, Pemphigus Ab inh inactive, PAFAH1B3 inh inactive and PAFAH1B2 FP inh inactive.
Screening Cc1cc(/C=C2\SC(=O)N(C)C2=O)c(C)n1-c1ccc(S(N)(=O)=O)cc1 returned M18AAP inhibitor inactive, PAFAH2 FP inh inactive, Pemphigus Ab inh inactive, pPAFAH FP inh inactive, PAFAH1B3 inh inactive and PAFAH1B2 FP inh inactive.
`O=C(O)c1ccccc1C(=O)N1CCN(Cc2ccc3c(c2)OCO3)CC1` gave M18AAP inhibitor 29, PAFAH2 FP inh inactive, Pemphigus Ab inh inactive, PAFAH1B3 inh inactive and PAFAH1B2 FP inh inactive.
Screening O=C(COC(=O)c1c(F)cccc1F)NC(=O)NCc1ccccc1 returned Pemphigus Ab inh inactive.
For CCOC(=O)c1c(NC(=O)/C=C/C(=O)O)sc(C)c1-c1ccc(F)cc1 the results were M18AAP inhibitor inactive, PAFAH2 FP inh inactive, Pemphigus Ab inh inactive, pPAFAH FP inh 26, PAFAH1B3 inh inactive and PAFAH1B2 FP inh inactive.
For C/C(CC(=O)N1CCN(C=O)CC1)=N\NC(=O)c1ccc([N+](=O)[O-])cc1 the results were M18AAP inhibitor inactive, PAFAH2 FP inh inactive, Pemphigus Ab inh inactive, pPAFAH FP inh inactive, PAFAH1B3 inh inactive and PAFAH1B2 FP inh inactive.
Screening CCOC(=O)C1C2C=CC(CC2)N1c1ccccc1 (stereo unspecified) returned PAFAH2 FP inh inactive, Pemphigus Ab inh inactive, pPAFAH FP inh inactive, PAFAH1B3 inh inactive and PAFAH1B2 FP inh inactive.
Screening CN(C)c1ccc(/C=C/C(=O)c2ccccc2)cc1[N+](=O)[O-] returned M18AAP inhibitor inactive, PAFAH2 FP inh inactive, Pemphigus Ab inh inactive, pPAFAH FP inh inactive, PAFAH1B3 inh inactive and PAFAH1B2 FP inh inactive.
For COC(=O)c1cc(S(=O)(=O)NCC2CCN(Cc3cccc(Cl)c3)CC2)c[nH]1 the results were M18AAP inhibitor inactive, PAFAH2 FP inh inactive, Pemphigus Ab inh inactive, pPAFAH FP inh inactive, PAFAH1B3 inh inactive and PAFAH1B2 FP inh inactive.
`CCC(=O)NC(c1cccs1)c1cc([N+](=O)[O-])c2cccnc2c1O` (stereo unspecified) gave M18AAP inhibitor inactive, PAFAH2 FP inh inactive, Pemphigus Ab inh inactive, pPAFAH FP inh inactive, PAFAH1B3 inh inactive and PAFAH1B2 FP inh inactive.
For Cc1cc(=O)n2[nH]cc(-c3ccccc3)c2n1 the results were M18AAP inhibitor inactive, PAFAH2 FP inh inactive, Pemphigus Ab inh inactive, PAFAH1B3 inh inactive and PAFAH1B2 FP inh inactive.
O=C(O)c1cccc(Cn2c(Cl)c(/C=N/NC(=O)c3cc4ccccc4cc3O)sc2=O)c1 was read as M18AAP inhibitor inactive, PAFAH2 FP inh inactive, Pemphigus Ab inh inactive, pPAFAH FP inh 33, PAFAH1B3 inh inactive and PAFAH1B2 FP inh inactive.
N#CC1=C(N)SC(N)=C(C#N)C1CCC1CCCCC1 was read as M18AAP inhibitor 32 and pPAFAH FP inh inactive.
For Cn1nc(-c2ccccn2)nc2c(=O)n(C)c(=O)nc1-2 the results were M18AAP inhibitor inactive, PAFAH2 FP inh 59, Pemphigus Ab inh inactive, pPAFAH FP inh inactive, PAFAH1B3 inh 68 and PAFAH1B2 FP inh 32.
Cc1ccc2nc(SCC(=O)N3CCN(c4ccccc4)CC3)[nH]c2c1 was read as M18AAP inhibitor inactive, PAFAH2 FP inh inactive, Pemphigus Ab inh inactive, pPAFAH FP inh inactive, PAFAH1B3 inh inactive and PAFAH1B2 FP inh 30.
`CN(CCCn1ccc(N)nc1=O)Cc1ccco1` gave Pemphigus Ab inh inactive.
For O=C(/C=C/c1ccccc1)NCCSc1ccc(Cl)cc1 the results were M18AAP inhibitor inactive, PAFAH2 FP inh inactive, Pemphigus Ab inh inactive, pPAFAH FP inh inactive, PAFAH1B3 inh inactive and PAFAH1B2 FP inh 29.
For O=C(NCc1ccc(Cl)cc1)C(=O)Nc1nccs1 the results were M18AAP inhibitor inactive, PAFAH2 FP inh inactive, Pemphigus Ab inh 76, pPAFAH FP inh inactive, PAFAH1B3 inh inactive and PAFAH1B2 FP inh inactive.
C=C1CCC[C@]2(C)C[C@H]3OC(=O)C(CNC(CC)CO)[C@H]3CC12 (stereo partly specified) was read as M18AAP inhibitor inactive, PAFAH2 FP inh inactive, Pemphigus Ab inh inactive, pPAFAH FP inh inactive, PAFAH1B3 inh inactive and PAFAH1B2 FP inh inactive.
